Measurements from PubChem BioAssay (NCATS).
Inconclusive results are not listed. Values without a mark were called inactive. Activity calls are given as the source filed them. Calls come from the whole dose curve; as a rule, active = well fitted cell-killing curve with a large enough effect; inconclusive = small, poorly fitted or top-dose-only effect; inactive = flat fitted curve, though single readings scatter. Bridge positions count the residues as written; N and C are the ends. Square brackets hold non-standard residues; d marks the D form. Side chains are listed from the residue outwards. Peptide text beside a SMILES is read from it. * marks the point of attachment. Phg(4-OMe) = COc1ccc([C@H](N)C(=O)O)cc1; d(aIle) = CC[C@H](C)[C@@H](N)C(=O)O; d(aThr) = C[C@@H](O)[C@@H](N)C(=O)O; NMeF = CN[C@@H](Cc1ccccc1)C(=O)O; Isobutyryl = CC(C)C(=O)*; Hexanoyl = CCCCCC(=O)*

Assay: J3T Cancer Cell Toxicity qHTS against the NCATS CANVASS Library (AID 1347371)
Details: J3T dog glioma viability, ATP luminescence, 72 h; series mostly up to 46.1 µM; activity change, negative = cytotoxicity: at the top concentration
Text: Natural products and their derivatives continue to be wellsprings of nascent therapeutic potential. However, many laboratories have limited resources for biological evaluation, leaving their previously isolated or synthesized compounds largely or completely untested. To address this issue, the Canvass library of natural products was assembled (https://tripod.nih.gov/canvass), in collaboration with academic and industry researchers, for quantitative high-throughput screening (qHTS) across a diverse set of cell-based and biochemical assays. The pure (>85% purity by liquid chromatography/mass spectrometry [LC/MS]) Canvass library of 346 natural products were submitted by 45 academic laboratories and companies around the world. We collected pure natural products to circumvent deconvolution and structure elucidation due to time and resource limitations. The library was formatted into 1536-well plates and evaluated in 50 qHTS (in an 11-pnt concentration series) bioassays with broad scope of disease-relevant mechanisms. The resulting data set from 50 different assays was then systematically analyzed to identify overall trends and specific natural products with interesting biological activities. Reported herein are the results of each individual qHTS and their corresponding assay protocol. This assay uses ATP (luminescence) content to measure the cytotoxiciy of compounds on J3T dog glioma cancer cell line. National Center for Advancing Translational Sciences (NCATS), Rockville, MD National Institute of Health (NIH), Bethesda, Maryland
Cancer Cell Toxicity qHTS protocol: for cell lines G06, J3T, and SDT. 1. In a 1536 well, tissue culture treated white solid bottom plates (Corning 7494), 5 uL of J3T cell solution (final concentration of 500 cells / well) was dispensed using the Multidrop Combi dispenser (Thermo Fisher Scientific) into columns 2, 3, 5-48. 2. Control and Compounds were pin transferred (~23nL volume) to the assay plates via Wako Pin-tool (Wako Automation, Richmond VA) equipped with a 1536 pin head. The compounds were transferred to columns 5-48 resulting in a final concentration ranging from 0.17nM to 103uM. Dose response titration of Bortezomib was pin transferred into column 2 (1mM; 1:2 dilution; 16 points) resulting to a final concentration range of 0.1nM - 4.6uM. 3. The assay plates were further incubated in the at 37C, 5% CO2, 95% Rh for 72 hr. 4. After incubation, 3 uL of CellTiterGlo reagent (Promega) was added to the assay plates (column 1-48, rows 1-32) and centrifuged for 15 sec at 1000 rpm to remove bubbles. 5. Luminescence signal was acquired via the ViewLux plate reader (PerkinElmer) using a clear emission filter, 2 sec exposure, and 1x binning settings.
% is set by controls: 0 for no effect and ±100 for the full control effect; potency is the fitted concentration of half-maximal effect.

| SMILES | activity change, negative = cytotoxicity | outcome | Potency |
| --- | --- | --- | --- |
| CC1=C(C)C(=O)OC(C(C)C2(O)CCC3C4C5OC5C5(O)CC=CC(=O)C5(C)C4CCC32C)C1 (stereo not given) | -22.6% |  |  |
| O=Cc1ccc2n1C[C@]1(OC2)O[C@H](CO)[C@@H](O)[C@@H]1O |  | inactive |  |
| COc1ccc(-c2oc3cc(OC)cc(OC)c3c(=O)c2O)cc1 | -7.4% |  |  |
| CN1CCc2cc3c(c4c2C1(C)C(=O)c1cc(O)ccc1-4)OCO3 (stereo not given) | -12.2% |  |  |
| CCCc1c2c([nH]c(=O)c1C)C(=O)c1[nH]c(=O)c(C)c(CCC)c1C2=O | -14.4% |  |  |
| COc1ccc([C@@H]2c3cc4c(cc3C[C@H](C)C2C)OCO4)cc1OC (stereo not given in full) | -16.7% |  |  |
| O=C1CC(c2ccc(O)cc2)Oc2cc(O)ccc21 (stereo not given) | -19.1% |  |  |
| C[C@]12CCC[C@](C)(C(=O)O)[C@@H]1CC[C@@]1(C)c3cocc3CC[C@H]21 | -3.44% |  |  |
| C=CC(CCCCC)C1C(=O)NC(=O)C1C(=O)C1C(/C=C/C)C=CC2CC(C(=O)O)CC(C)C21 (stereo not given) | -19.3% |  |  |
| CC(=O)Oc1cc2c(c(OC(C)=O)c1C1CCc3cc(Cl)c(Cl)n31)C(=O)n1c-2cc(Cl)c1Cl (stereo not given) |  |  | 13.2 µM (active) |
| CO[C@H]1[C@@H](OC(=O)/C(C)=C\[C@@H]2O[C@@H]2[C@H]2O[C@H]2C)[C@H](O)[C@H](OCC23C[C@@H]4[C@H](C)CC[C@H]4C4(C=O)CC2C=C(C(C)C)C34C(=O)O)O[C@@H]1C (stereo not given in full) | -10.1% |  |  |
| C[n+]1cc2cc(C(N)=O)[nH]c3c(=N)c(Cl)c(N)c1c23 | -5.89% |  |  |
| C/C=C/c1cc2c(c(=O)o1)C(=O)[C@@H](O)[C@H](C)O2 |  |  | 26.4 µM (active) |
| C=C1C[C@]23C=CC(=O)[C@@](C)(CCCC(C)C(=O)N[C@@H](CO)C(=O)O)[C@@H]2C[C@@H]1CC3 (stereo not given in full) |  | inactive |  |
| Oc1ccc(C2Oc3cc(O)c4c(c3[C@@H]2c2cc(O)cc(O)c2)[C@H]2C(c3ccc(O)cc3)c3c(O)cc5c(c3[C@H]2C4c2ccc(O)cc2)[C@H](c2cc(O)cc(O)c2)C(c2ccc(O)cc2)O5)cc1 (stereo not given in full) | 2.79% |  |  |
| CC[C@H](C)[C@H]1NC(=O)[C@@H](NC(=O)C(C)C)[C@@H](C)OC(=O)[C@H](COC(=O)CNC(C)=O)NC(=O)[C@@H]([C@@H](C)O)NC(=O)[C@H](Cc2ccccc2)N(C)C(=O)[C@H](c2ccc(OC)cc2)NC1=O (Isobutyryl-T[d(aIle)][Phg(4-OMe)][NMeF][d(aThr)]S([Gly-Ac]); ester 1-C) | 5.29% |  |  |
| CC(C)=CCC/C(C)=C/Cc1cc([C@@H]2CC(=O)c3c(cc(O)c(CC=C(C)C)c3O)O2)ccc1O | -7.24% |  |  |
| C=C(C)C(=O)O[C@H]1C[C@@]2(C)OC(=CC2=O)/C(C)=C\[C@H]2OC(=O)C(=C)[C@H]12 |  |  | 1.66 µM (active) |
| O=c1cc(-c2ccc(O)c(O)c2)oc2cc(O[C@@H]3O[C@H](CO)[C@@H](O)[C@H](O)[C@H]3O)cc(O)c12 |  | inactive |  |
| CCCCCC(=O)N[C@@H](CC(C)C)C(=O)N[C@H](C=O)CCC(=O)O (Hexanoyl-Leu-Glu-aldehyde) | 3.64% |  |  |

| SMILES | activity change, negative = cytotoxicity | outcome | Potency |
| --- | --- | --- | --- |
| CC(=O)c1c(C)cc2c(c1O)C(=O)c1c(O)cc(O)cc1C2=O | 6.66% |  |  |
| COC12OC1(C13OC1(OC)C(=O)c1cc4cc(C)oc(=O)c4c(O)c1C3O)C(O)c1c(cc3cc(C)oc(=O)c3c1O)C2=O (stereo not given) | 3.47% |  |  |
| C=C1CCC2C(C)(C(=O)O)CCC(CC/C(C)=C/C(=O)NC(CCC(N)=O)C(=O)O)[C@@]2(C)C1 (stereo not given in full) |  | inactive |  |
| C/C=C(/C)c1cc(O)c(C)c2c1Oc1cc(O)cc(C)c1C(=O)O2 | -5.63% |  |  |
| C[C@@]12C[C@@H](C[C@@H]3C(=O)O[C@@H](c4ccoc4)[C@H](OC(=O)c4ccccc4)[C@@H]31)OC2=O | 2.45% |  |  |
| CC(=O)O[C@H]1c2ccccc2-c2c3c(cc4c2[C@@H]1N(C(C)=O)CC4)OCO3 | -4.48% |  |  |
| O=c1cc(-c2ccc(O)cc2)oc2cc(O)c([C@@H]3OC(CO)[C@H](O)[C@@H](O)[C@H]3O)c(O)c12 (stereo not given in full) | 9.93% |  |  |
| CC(CCC[C@]1(C)C(=O)C=C[C@@]23C[C@]4(C)O[C@@H](C[C@@H]4[C@H]2O)C31)C(=O)O (stereo not given in full) |  | inactive |  |
| C/C(=C\[C@@H](C)CC/C=C/CC/C=C/C(=O)O)[C@@H](O)[C@H](C)C(=O)CCCC1CC(=O)NC(=O)C1 | 2.95% |  |  |
| COc1c(O)cc(O)c2c(=O)cc(-c3ccccc3)oc12 | 4.23% |  |  |
| CCC(=O)N[C@@H](C[C@H](C)C(Cl)(Cl)Cl)C(=O)N1C(=O)C=C(OC)[C@@H]1CC(C)C | -6.41% |  |  |
| C[C@H]1CCC2(OC1)O[C@H]1C[C@H]3[C@@H]4CC(=O)[C@]5(O)C[C@H](O)CC[C@@]5(C)[C@H]4CC[C@@]3(C)[C@H]1[C@H]2C (stereo not given in full) |  | inactive |  |
| C=CC(C)(C)C(=O)[C@@H](C)[C@@H]1CC[C@@](C)(C=C)O1 | -2.61% |  |  |
| COC(=O)C1=C[C@]23C[C@@H](C)CC[C@@H]2[C@@]2(C)CC[C@@H](C(C)C)[C@@](O)(O3)[C@@H]12 | -4.86% |  |  |
| COc1cc2ccc(=O)oc2c(O)c1O[C@@H]1O[C@H](CO)[C@@H](O)[C@H](O)[C@H]1O |  | inactive [at 27.5 µM] |  |
| O=C1OC(CCO)c2cccc(O)c21 (stereo not given) |  | inactive |  |
| COc1ccc2[nH]c3c(c2c1)CCN1C[C@H]2C[C@@H](OC(=O)c4cc(OC)c(OC)c(OC)c4)[C@H](OC)[C@@H](OC)[C@H]2C[C@H]31 | -19.3% |  |  |
| COc1cc(C2OCC3C(c4ccc(O)c(OC)c4)OCC23)ccc1O (stereo not given) | 0.397% [at 9.19 µM] |  |  |
| C=C[C@]1(C)CC[C@@H]([C@H](C)C(=O)CC=C(C)C)O1 | -4.69% |  |  |
| C/C(=C\[C@H](C)C(=O)/C=C/CC1CC(=O)NC(=O)C1)[C@@H]1OC(=O)/C=C/CC/C=C/C[C@@H](O)[C@@H]1C |  |  | 3.72 µM (active) |
